Results taken from PubChem BioAssay AID504697 (The Scripps Research Institute Molecular Screening Center, 2011).
Values without a mark were called inactive. The source made the active and inactive calls.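 Rule for the calls: active = EC50 at or below 10 µM; inactive = EC50 above 10 µM.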

Assay: compound autofluorescence in calcium buffer – biochemical, fluorescence, no RTF in test wells, artefact control for cardiac thin filament activator project, dose response (AID 504697);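 note: emission near 535 nm under roughly 485 nm excitation as for IANBD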
Conditions: compound-only fluorescence in RTF assay buffer with Ca2+ (no RTF in test wells), artifact counterscreen

Compound | EC50
O=C(NCc1ccc(Cl)cc1)C1CCN(c2cnccn2)CC1 | > 71.4 µM
CCOc1cc(N2CCOCC2)c(OCC)cc1NC(=O)CCS(=O)(=O)c1ccc(Cl)cc1 | > 71.5 µM
COc1ccc(NC(=O)/C(C#N)=C\c2ccc(N3CCOCC3)o2)cc1 | 3.63 µM (active)
O=C(NCc1nnc(SCC(=O)N2CCCCCC2)o1)c1ccco1 | > 71.5 µM
Fc1ccc(-c2[nH]ncc2CN(CC2CCC2)CC2CCCO2)c(F)c1 (stereo unspecified) | > 71.5 µM
COc1ccc(C(=O)Nc2cc(C(C)=O)c(/C=C/N(C)C)oc2=O)cc1 | 29.5 µM
Cc1cc(/C=C2\SC(=S)N(Cc3ccco3)C2=O)c(C)n1-c1cccnc1 | 12 µM
O=C(CSC1=NS(=O)(=O)c2ccccc2N1)N1CCCCC1 | > 71.5 µM
Cc1ccc(C)c(C(=O)CSc2n[nH]c(C(C)C)n2)c1 | > 71.5 µM
O=C(CCSc1ccccc1)N1CCN(C(=O)c2ccco2)CC1 | > 71.5 µM
O=C(O)c1ncc(-c2ccccc2)cn1 | > 71.5 µM
CC(C)Sc1nc2ccc(Br)cc2[nH]1 | > 71.4 µM
COc1ccc2ccccc2c1C(O)c1nccn1C (stereo unspecified) | 10.7 µM
COc1ccccc1-c1nnc(SCc2nc3ccccc3s2)n1C | > 71.5 µM
COc1ccc(C(=O)/C=C/c2cn(CC(O)CN3CCN(C)CC3)c3ccccc23)cc1OC (stereo unspecified) | 25.7 µM
N#C/C(=C\c1ccc(N2CCOCC2)o1)c1nc2ccccc2[nH]1 | 1.37 µM (active)
O=C(Nc1ccc2c(c1)OCCO2)c1cccc(Cl)c1Cl | > 71.4 µM
c1ccc(Cn2c(-c3ccccc3)nc3nc4ccccc4nc32)cc1 | > 71.5 µM

Compound | EC50
COc1c(O)cccc1-c1nnn(CCC(=O)OCC(=O)c2ccccc2)n1 | > 71.5 µM
CC(C)CNC(=S)NC(=O)c1ccccc1Cl | > 71.4 µM
COc1cc(OC)c(C(=O)OC(C)C(=O)Nc2cccc(C(F)(F)F)c2)cc1OC (stereo unspecified) | > 71.5 µM
CCN(CC)c1ccc(/C=C2\C(=O)c3ccc(C(=O)O)cc3C2=O)cc1 | 1.04 µM (active)
CN1C(=O)/C(=C/C=C2\SCCN2C)OC1=S | 15.9 µM
O=C(CSc1nc2ncc(Br)cc2[nH]1)c1cccc([N+](=O)[O-])c1 | > 71.5 µM
O=C(c1cnc2ccccc2n1)N1CCN(c2ccc(C(F)(F)F)cn2)CC1 | > 71.4 µM
COc1ccccc1NC(=O)COC(=O)c1cnc(C)cn1 | > 71.5 µM
CC(=O)Oc1ccc(NC(=O)Cc2ccccc2)c(C(=O)O)c1 | > 71.5 µM
CC1(C)CC(=O)C(C=Nc2cc(C(=O)c3ccccc3)ccc2N)=C(O)C1 | > 71.5 µM
Cc1ccccc1-n1nnnc1SCC(C)C | > 71.5 µM
N#Cc1ccc(S(=O)(=O)NC2CCCCNC2=O)cc1 (stereo unspecified) | > 71.4 µM
O=C(COc1ccccc1F)NC1CC1 | > 71.5 µM
CCN1C(=O)/C(=C/C=C2/SCCN2C)SC1=S | 2.63 µM (active)
CCCN1CCc2c(sc(NC(=S)NC(=O)c3ccccc3)c2C#N)C1 | > 71.5 µM
COc1ccc(/C=C2\SC(=S)N(CCCC(=O)Nc3ccccc3C(=O)O)C2=O)cc1OC | 53.3 µM
Cn1nc(-c2ccccc2)c(C(=O)Nc2ccc(C(F)(F)F)cc2)c1Cl | > 71.5 µM
CN(CC(=O)NCc1ccco1)S(=O)(=O)c1cccc2cccnc12 | > 71.5 µM
